Results published in the supplement of paper PMC10037445.
Whole data set: some 2,900 compounds, median “NF-kB SEAP reporter activity, fold change vs agonist alone” near 0.99, cut for the highest 2% near 2.6. This excerpt belongs to a sample that is enriched for the highest values.

Experiments:
RAW-Dual [1] = experiment: NF-kB SEAP reporter activity, fold change vs agonist alone; higher = enhanced NF-kB activity
Outline: (§1)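 Reporter activity is given as fold change relative to agonist-alone wells. To measure it, 50 nL of library stock was pin-tooled onto RAW-Dual macrophages (50,000 cells/well, DMEM, 384-well plates), a PRR agonist followed 1 h later, and cells stayed at 37 °C, 5% CO2. Twenty hours on, supernatant was assayed for IRF (QuantiLuc luminescence) and NF-κB (QuantiBlue, 620 nm absorbance), and wells under 70% of agonist-control IncuCyte confluency in both mask sets were marked cytotoxic.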

RAW-Dual [2] = experiment: NF-kB SEAP reporter activity, fold change vs agonist alone; cytotoxicity flag (confluency mask): not cytotoxic; higher = enhanced NF-kB activity
Outline: as §1

RAW-Dual [3] = experiment: NF-kB SEAP reporter activity, fold change vs agonist alone; cytotoxicity flag (confluency mask): cytotoxic (confluency <70% of control); higher = enhanced NF-kB activity
Outline: as §1

[4] = library stock concentration (final ~1000-fold dilution): 10 mM, cytotoxicity flag (confluency mask): not cytotoxic, agonist: Imiquimod (TLR7) […]
[5] = library stock concentration (final ~1000-fold dilution): 10 mM, cytotoxicity flag (confluency mask): not cytotoxic, agonist: MPLA (TLR4) […]
[6] = agonist: ODN 1826 (TLR9) 0.5 ug/mL
[7] = agonist: Pam2CSK4 (TLR2/6) 0.1 ug/mL
[8] = agonist: Pam3CSK4 (TLR2/1) 0.1 ug/mL
[9] = library stock concentration (final ~1000-fold dilution): 2 mM, cytotoxicity flag (confluency mask): not cytotoxic, agonist: Imiquimod (TLR7) […]
[10] = library stock concentration (final ~1000-fold dilution): 2 mM, cytotoxicity flag (confluency mask): not cytotoxic, agonist: MPLA (TLR4) […]

## CC1(C)OC(=O)C=CC2(C)C1CC(=O)C1(C)C2CCC2(C)C(c3ccoc3)OC(=O)C3OC321 (stereo not drawn)
RAW-Dual [1]; [4]
  NF-kB SEAP reporter activity: 0.98
RAW-Dual [1]; [5]
  NF-kB SEAP reporter activity: 1.03

## CC1(C)OC(=O)C=CC2(C)C1CC(=O)C1(C)C2CCC2(C)C(c3ccoc3)OC(=O)C3OC321 (stereo not drawn) (library stock concentration (final ~1000-fold dilution): 10 mM)
RAW-Dual [2]; agonist: LPS (TLR4) 0.1 ug/mL
  NF-kB SEAP reporter activity: 1.04
RAW-Dual [2]; [6]
  NF-kB SEAP reporter activity: 0.875
RAW-Dual [2]; [7]
  NF-kB SEAP reporter activity: 1.02
RAW-Dual [2]; [8]
  NF-kB SEAP reporter activity: 1.08

## c1cncc(-c2c[nH]nn2)c1 (library stock concentration (final ~1000-fold dilution): 10 mM)
RAW-Dual [2]; agonist: LPS (TLR4) 0.1 ug/mL
  NF-kB SEAP reporter activity: 1.17
RAW-Dual [2]; [6]
  NF-kB SEAP reporter activity: 0.863
RAW-Dual [2]; [7]
  NF-kB SEAP reporter activity: 1.02
RAW-Dual [2]; [8]
  NF-kB SEAP reporter activity: 1.05

## c1cncc(-c2c[nH]nn2)c1
RAW-Dual [1]; [4]
  NF-kB SEAP reporter activity: 0.995
RAW-Dual [1]; [5]
  NF-kB SEAP reporter activity: 0.972

## CCCC1CC(C(=O)NC(C(C)Cl)C2OC(SC)C(O)C(O)C2O)N(C)C1.Cl (stereo not drawn) (library stock concentration (final ~1000-fold dilution): 10 mM)
RAW-Dual [2]; agonist: LPS (TLR4) 0.1 ug/mL
  NF-kB SEAP reporter activity: 1.11
RAW-Dual [2]; [6]
  NF-kB SEAP reporter activity: 1.04
RAW-Dual [2]; [7]
  NF-kB SEAP reporter activity: 1.06
RAW-Dual [2]; [8]
  NF-kB SEAP reporter activity: 1.08

## CCCC1CC(C(=O)NC(C(C)Cl)C2OC(SC)C(O)C(O)C2O)N(C)C1.Cl (stereo not drawn)
RAW-Dual [1]; [4]
  NF-kB SEAP reporter activity: 0.95
RAW-Dual [1]; [5]
  NF-kB SEAP reporter activity: 1.06

## CCCCCCCCCCCCCCCCCC[N+](C)(C)C
RAW-Dual [1]; library stock concentration (final ~1000-fold dilution): 10 mM, cytotoxicity flag (confluency mask): cytotoxic (confluency <70% of control), agonist: MPLA (TLR4) […]
  NF-kB SEAP reporter activity: 1.75

## CCCCCCCCCCCCCCCCCC[N+](C)(C)C (library stock concentration (final ~1000-fold dilution): 10 mM)
RAW-Dual [3]; agonist: LPS (TLR4) 0.1 ug/mL
  NF-kB SEAP reporter activity: 0.996
RAW-Dual [3]; [6]
  NF-kB SEAP reporter activity: 1.37
RAW-Dual [3]; [7]
  NF-kB SEAP reporter activity: 0.699
RAW-Dual [3]; [8]
  NF-kB SEAP reporter activity: 0.534

## Cc1cccc(-c2nn3c(c2-c2ccnc4ccc(C(N)=O)cc24)CCC3)n1 (library stock concentration (final ~1000-fold dilution): 10 mM)
RAW-Dual [2]; agonist: LPS (TLR4) 0.1 ug/mL
  NF-kB SEAP reporter activity: 1.59
RAW-Dual [2]; [6]
  NF-kB SEAP reporter activity: 1.03
RAW-Dual [2]; [7]
  NF-kB SEAP reporter activity: 1.05
RAW-Dual [2]; [8]
  NF-kB SEAP reporter activity: 1.21

## c1ccc(-c2nn3c(c2-c2ccnc4cc(OCCN5CCOCC5)ccc24)CCC3)nc1
RAW-Dual [1]; [9]
  NF-kB SEAP reporter activity: 0.793
RAW-Dual [1]; [10]
  NF-kB SEAP reporter activity: 1.27

## c1ccc(-c2n[nH]cc2-c2ccnc3ccccc23)nc1
RAW-Dual [1]; [9]
  NF-kB SEAP reporter activity: 0.961
RAW-Dual [1]; [10]
  NF-kB SEAP reporter activity: 1.15

## c1ccc(-c2n[nH]cc2-c2ccnc3ccccc23)nc1 (library stock concentration (final ~1000-fold dilution): 2 mM)
RAW-Dual [2]; agonist: LPS (TLR4) 0.1 ug/mL
  NF-kB SEAP reporter activity: 2.19
RAW-Dual [2]; [6]
  NF-kB SEAP reporter activity: 1.01
RAW-Dual [2]; [7]
  NF-kB SEAP reporter activity: 0.992
RAW-Dual [2]; [8]
  NF-kB SEAP reporter activity: 0.919

## c1ccc(-c2nn3c(c2-c2ccnc4cc(OCCN5CCOCC5)ccc24)CCC3)nc1 (library stock concentration (final ~1000-fold dilution): 2 mM)
RAW-Dual [2]; agonist: LPS (TLR4) 0.1 ug/mL
  NF-kB SEAP reporter activity: 2.87
RAW-Dual [2]; [6]
  NF-kB SEAP reporter activity: 1.07
RAW-Dual [2]; [7]
  NF-kB SEAP reporter activity: 1.05
RAW-Dual [2]; [8]
  NF-kB SEAP reporter activity: 1.01

## Cc1cccc(-c2nn3c(c2-c2ccnc4ccc(C(N)=O)cc24)CCC3)n1
RAW-Dual [1]; [4]
  NF-kB SEAP reporter activity: 1.13
RAW-Dual [1]; [5]
  NF-kB SEAP reporter activity: 1.48

## Cc1cc(C)cc(Oc2ccc(CNC(=O)C(C)N)cc2C)c1 (stereo not drawn)
RAW-Dual [1]; [4]
  NF-kB SEAP reporter activity: 1.24
RAW-Dual [1]; [5]
  NF-kB SEAP reporter activity: 1.3

## Cc1cc(C)cc(Oc2ccc(CNC(=O)C(C)N)cc2C)c1 (stereo not drawn) (library stock concentration (final ~1000-fold dilution): 10 mM)
RAW-Dual [2]; agonist: LPS (TLR4) 0.1 ug/mL
  NF-kB SEAP reporter activity: 1.3
RAW-Dual [2]; [6]
  NF-kB SEAP reporter activity: 0.9
RAW-Dual [2]; [7]
  NF-kB SEAP reporter activity: 0.484
RAW-Dual [2]; [8]
  NF-kB SEAP reporter activity: 0.732

## CC(C)=CCC/C(C)=C/CC/C(C)=C/CC/C=C(\C)CC/C=C(\C)CCC=C(C)C (library stock concentration (final ~1000-fold dilution): 10 mM)
RAW-Dual [2]; agonist: LPS (TLR4) 0.1 ug/mL
  NF-kB SEAP reporter activity: 1.34
RAW-Dual [2]; [6]
  NF-kB SEAP reporter activity: 1.09
RAW-Dual [2]; [7]
  NF-kB SEAP reporter activity: 1.14
RAW-Dual [2]; [8]
  NF-kB SEAP reporter activity: 1.12

## CC(C)=CCC/C(C)=C/CC/C(C)=C/CC/C=C(\C)CC/C=C(\C)CCC=C(C)C
RAW-Dual [1]; [4]
  NF-kB SEAP reporter activity: 0.926
RAW-Dual [1]; [5]
  NF-kB SEAP reporter activity: 1.01
